For test [1], the target named is Metallo-beta-lactamase type 2 (Klebsiella pneumoniae) (UniProt C7C422). As to the kind of experiment: qHTS to identify inhibitors of the New Delhi Metallo-beta-lactamase (NDM): assay validation screen against the NCATS LOPAC Collection (AID 1794843).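 Note: nitrocefin turnover by NDM-1 measured as 485 nm absorbance at plateau; series mostly up to about 38 µM.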 The essentials: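 NDM-1 at 2 nM final in 50 mM HEPES pH 7.0, 1 uM ZnSO4, 0.01% Tween20, preincubated with LOPAC compounds pinned in DMSO; 50 uM nitrocefin (stock) added. Hydrolysis read as absorbance at 485 nm in the plateau phase.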

The target in test [2] is Glutathione peroxidase 1 (Homo sapiens) (UniProt P07203). As to the kind of experiment: Primary qHTS Assay for Inhibitors of Recombinant Selenoprotein Glutathione Peroxidase 1 (GPX1) (AID 1845191). Note: nearly all actives have a fitted effect of over 65% in size. As to conditions: outcome: dose series up to 48.8 µM. The essentials: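 GR-coupled readout: NADPH consumption tracked by fluorescence, ex 340/em 450 nm, at t=0 and after 15 min at RT. Final mix 10 nM GPX1, 1 mM GSH, 0.5 mM CHP, 0.5 mM NADPH, 100 nM GR, 0.01% BSA, following 30 min enzyme–compound preincubation.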
In general terms: In qHTS, concentration-response curves come from the screen itself.

Test [3] in a line: Quantitative High-Throughput drug screen in 47 multiple myeloma cell lines against the NCATS MIPE library collection: EJM_DSMZ cell viability assay (AID 1918926; note: nearly all actives have a fitted effect of over 30% in size; note: potency is the fitted concentration of half-maximal effect). In outline: (§1)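 Myeloma cells (500 per well) were exposed to MIPE 4.0 compounds by pin transfer and incubated 48 hours at 37C, 5% CO2. Viability was read as ATP by CellTiter-Glo luminescence, normalised to DMSO (100%) and media-only (0%) wells.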

A short description of test [4]: Quantitative High-Throughput drug screen in 47 multiple myeloma cell lines against the NCATS MIPE library collection: ARP1_JJKsccF8 cell viability assay (AID 1918928; note: nearly all actives have a fitted effect of over 40% in size; note: potency is the fitted concentration of half-maximal effect). In outline: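 Cell viability inhibition in this qHTS is measured via ATP content (CellTiter-Glo) after 48 h drug exposure at 37 °C. Wells hold 500 cells; DMSO-treated wells define 100% and medium-only wells 0%.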

Test [5] addresses Phospholipid hydroperoxide glutathione peroxidase GPX4 (Homo sapiens) (UniProt P36969). The experiment in a line: Primary qHTS Assay for Inhibitors of Recombinant Selenoprotein Glutathione Peroxidase 4 (GPX4) (AID 1845192). Note: nearly all actives have a fitted effect of over 65% in size. In outline:
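Steps: GPX4 plus compound, 30 min RT; add GR/GSH/NADPH master mix; start with cumene hydroperoxide; read 340/450 nm fluorescence at 0 and 15 min. Finals were 200 nM GPX4, 1 mM GSH, 0.5 mM CHP, 0.5 mM NADPH, 100 nM GR.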

Test [6] in a line: Quantitative High-Throughput drug screen in 47 multiple myeloma cell lines against the NCATS MIPE library collection: FR4_PLB cell viability assay (AID 1918924; note: nearly all actives have a fitted effect of over 35% in size; note: potency is the fitted concentration of half-maximal effect). In outline:
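We plated 500 myeloma cells per well, pinned in MIPE 4.0 compounds, and incubated for 48 hours at 37C. ATP was then quantified with CellTiter-Glo, with DMSO and media-only wells defining 100% and 0%.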

Test [7] can be described thus: Quantitative High-Throughput drug screen in 47 multiple myeloma cell lines against the NCATS MIPE library collection: AMO1_DSMZ cell viability assay (AID 1918927; note: nearly all actives have a fitted effect of over 30% in size; note: potency is the fitted concentration of half-maximal effect). The essentials:
as §1

Test [8] in a line: Quantitative High-Throughput drug screen in 47 multiple myeloma cell lines against the NCATS MIPE library collection: Delta47_JCRB cell viability assay (AID 1918925; note: nearly all actives have a fitted effect of over 45% in size; note: potency is the fitted concentration of half-maximal effect). In outline:
as §1

For test [9], the target named is Nuclear receptor subfamily 1 group I member 3 (Homo sapiens) (UniProt Q14994). As to the kind of experiment: Primary qHTS for antagonist of constitutive androstane receptor (CAR) against the NCATS DSHEA and TCM libraries (AID 1794836).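 Note: HepG2 cells stably expressing hCAR with CYP2B6 luciferase reporter stimulated by CITCO; series mostly up to about 40 µM.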 The essentials: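 HepG2-CYP2B6-hCAR cells, attached 5 h, given compounds plus CITCO agonist […], incubated 24 h at 37 C. Luciferase luminescence read, multiplexed with CellTiter-Fluor viability (Ex/Em 405/540 nm).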

The target in test [10] is Luciferin 4-monooxygenase (Photinus pyralis) (UniProt P08659). The experiment in a line: Primary firefly luciferase (FLuc) qHTS assay for identification of artifact compounds. (AID 1845220). Note: series mostly up to about 54 µM; nearly all actives have a fitted effect of over 60% in size. As to conditions: outcome: dose series up to 54.1 µM. The essentials:
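Enzymatic FLuc inhibition assay: compounds pre-exposed to luciferin/ATP (10 uM each) for 15 min, then purified P. pyralis enzyme at 10 nM added. Read-out: luminescence at 5 min.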

Test [11] in a line: Primary fluorescence-based thiol-reactive (MSTI) qHTS assay for identification of artifact compounds. (AID 1845221).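 Note: series mostly up to about 54 µM; thiol-reactive compounds lower the probe fluorescence signal; nearly all actives have a fitted effect of over 65% in size.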 In outline:
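Probe: MSTI 4 uM, PBS pH 7.4, 2% DMSO. Incubation 1 h, RT, light-protected. Readout fluorescence 525/598 nm.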

In test [12] the test system is Nanoluciferase (engineered Oplophorus gracilirostris luciferase). The experiment in a line: Primary Nanoluciferase (NLuc) qHTS assay for identification of artifact compounds. (AID 1845222).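 Note: NLuc secreted into diluted conditioned medium of S16 cells; series mostly up to about 54 µM.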 The essentials: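 S16 cell supernatant NLuc, 1:55; cpds qHTS; 15 min RT dark; Nano-Glo substrate 1:100, 5 min; luminescence; Hill fit of % inhibition.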
Test [13] can be described thus: Primary redox qHTS assay for identification of artifact compounds. (AID 1845223). The essentials: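 Redox-cycling detection via DTT (250 uM final) oxidation coupled to Amplex Red (25 uM)/HRP (250 mU/mL) in HBSS. 15 min preincubation plus 30 min after DTT, room temperature. Ex/Em 525/598 nm; 4-parameter Hill fit against DMSO and 10 uM DA3003.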

Results filed as inconclusive are left out. Where a call stands in place of a potency, no number is given. Activity calls are given as the source filed them. Calls come from the whole dose curve; as a rule, active = well fitted curve in the direction sought with a large enough effect; inconclusive = small, poorly fitted or top-dose-only effect, or another doubt; inactive = no such curve, though single readings can be large; an effect the other way counts as inactive or inconclusive.

Metallo-beta-lactamase type 2 (Klebsiella pneumoniae), sequence (C7C422 whole entry, looked up): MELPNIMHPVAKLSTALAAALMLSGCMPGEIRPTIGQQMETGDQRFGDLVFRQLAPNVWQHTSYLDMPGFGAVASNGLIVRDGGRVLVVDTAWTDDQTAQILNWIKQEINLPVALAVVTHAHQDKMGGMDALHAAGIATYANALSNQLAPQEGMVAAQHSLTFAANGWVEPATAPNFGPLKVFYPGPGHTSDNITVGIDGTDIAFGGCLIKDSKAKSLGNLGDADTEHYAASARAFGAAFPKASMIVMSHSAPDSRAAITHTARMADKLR
Phospholipid hydroperoxide glutathione peroxidase GPX4 (Homo sapiens), sequence (P36969 whole entry, looked up): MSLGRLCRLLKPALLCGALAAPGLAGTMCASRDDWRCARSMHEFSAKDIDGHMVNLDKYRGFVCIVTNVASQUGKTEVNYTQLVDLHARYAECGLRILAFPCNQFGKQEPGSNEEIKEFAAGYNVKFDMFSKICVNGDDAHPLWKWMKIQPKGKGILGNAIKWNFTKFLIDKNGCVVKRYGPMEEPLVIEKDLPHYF
Nuclear receptor subfamily 1 group I member 3 (Homo sapiens), sequence (Q14994 whole entry, looked up): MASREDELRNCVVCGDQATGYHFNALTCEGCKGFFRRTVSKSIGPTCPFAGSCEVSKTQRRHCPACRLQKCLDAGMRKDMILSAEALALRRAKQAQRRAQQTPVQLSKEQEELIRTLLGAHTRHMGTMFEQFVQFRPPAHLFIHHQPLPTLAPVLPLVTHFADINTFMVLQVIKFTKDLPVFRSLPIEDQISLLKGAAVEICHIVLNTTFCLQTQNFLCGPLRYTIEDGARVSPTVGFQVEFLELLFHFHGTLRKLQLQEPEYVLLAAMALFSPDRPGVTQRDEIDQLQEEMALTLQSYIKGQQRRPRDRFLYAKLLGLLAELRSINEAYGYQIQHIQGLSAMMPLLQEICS
Glutathione peroxidase 1 (Homo sapiens), sequence (P07203 whole entry, looked up): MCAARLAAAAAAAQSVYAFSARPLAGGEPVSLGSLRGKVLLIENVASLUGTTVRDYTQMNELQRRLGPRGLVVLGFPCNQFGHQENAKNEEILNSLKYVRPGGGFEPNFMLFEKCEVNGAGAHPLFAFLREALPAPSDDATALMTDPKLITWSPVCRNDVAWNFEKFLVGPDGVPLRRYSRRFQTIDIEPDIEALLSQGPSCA

Consider `O=C(O)c1nn(Cc2ccc(Cl)cc2Cl)c2ccccc12`, for which the result in [1] and in test [2] was inactive. Further, the Potency result in [3] and in test [4] was “inactive” in each case.

Take `COc1ccc(C(=O)N2CCCC2=O)cc1`: the compound was classed as inactive in test [1] and in [2]. In addition, the Potency result in test [5], in [6], in test [3] and in [7] was “inactive” in each case.

Regarding `COC(=O)C1=CCCN(C)C1`, the compound was called inactive in [1] and in test [2]. Further, the Potency entry in [5], in test [6], in test [8], in test [3] and in test [4] was “inactive” each time.

As to `Cn1c(=O)c2c(ncn2C)n(C)c1=O`, the compound was called inactive in test [9].

As for `COc1ccc2cc3[n+](cc2c1OC)CCc1cc2c(cc1-3)OCO2`, the compound was classed as inactive in test [9].

For `CCOC(=O)C1(c2ccccc2)CCN(CCc2ccc(N)cc2)CC1`, the outcome in test [2] was inactive.

With `CNC(=O)Oc1cccc2ccccc12`, the outcome in [2] was inactive.

Turning to `Clc1ccc(C(OCCN2CCCCC2)c2ccccc2)cc1` (configuration not stated), the result in test [2] was inactive.

In the case of `O=C(O)Cc1ccccc1`, the outcome in [2] was inactive.

Regarding `COP(=O)(OC)C(O)C(Cl)(Cl)Cl` (configuration not stated), in [2], the result was inactive.

For `O=C1O[C@H]([C@@H](O)CO)C(O)=C1O`, the outcome in test [9] was inactive.

On to `C[C@@H]1O[C@@H](O[C@@H]2C=C3CC[C@@H]4[C@H](CC[C@]5(C)[C@@H](c6ccc(=O)oc6)CC[C@]45O)[C@@]3(C)CC2)[C@H](O)[C@H](O)[C@H]1O`, for which the outcome in test [2] was inactive.

As for `NC(=O)CN1CCCC1=O`, the result in test [1] and in test [2] was inactive. Further, the Potency result in test [5] is “inactive”.

As for `CCCCCCCCCCCC[N+](C)(C)CCOc1ccccc1`, the result in test [2] was inactive.

`CC[C@]1(O)CC[C@H]2[C@@H]3CCC4=CCCC[C@@H]4[C@H]3CC[C@@]21C`: the result in test [2] was inactive.

As for `O=C1CN2CCOC2(c2ccccc2Cl)c2cc(Cl)ccc2N1` (configuration not stated), in test [2], the result was inactive. Further, the Potency result in [5] is “inactive”.

Regarding `C[C@@H]1C[C@@H]([C@H](O)CC2CC(=O)NC(=O)C2)C(=O)[C@@H](C)C1`, the result in test [2] was inactive. For the same compound, the Potency entry in test [5] was “inactive”. The Potency in test [6] was 0.743 µM (active); in test [8], 0.743 µM (active); in test [3], 3.32 µM (active); in test [7], 0.469 µM (active); in test [4] it was 0.0526 µM (active).

On to `CNC(C)Cc1ccccc1OC` (configuration not stated), for which the outcome in test [2] was inactive. The Potency result in test [5] was “inactive”.

With `O=C(N[C@H]1N=C(c2ccccc2F)c2cccc3c2N(CC3)C1=O)c1cc2ccccc2[nH]1`, the outcome in test [2], in [10], in test [11], in test [12] and in test [13] was inactive.
